# Test results from patent US20110177501, “BIOSENSOR FOR DETECTION AND VISUALISATION OF SINGLE-STRANDED DNA” (MEDICAL RESEARCH COUNCIL, published 2011).
# Target: 6-IATR-E. coli SSB (G26C) (Escherichia coli, UniProt P0AGE0 SEQ:1-177, G26C)
# Experiment: competition; stated only as similar result to IDCC-G26C
# Settings: tags: 6-IATR label on Cys26; chain copies: 4 (stated, tetramer); ssDNA
sequence,measurement,value
TTTTTTTTTTTTTTTTTTTTTTTTTTTTTTTTTTTTTTTTTTTTTTTTTTTTTTTTTTTTTTTTTTTTTT,binding signal,~28 fold Kd vs unlabeled SSB
